The source of these data is ChEMBL document CHEMBL3433997, “St. Jude Leishmania screening dataset” (2016).

Assay type in all cases: functional
In assay [1] the target is Solute carrier family 2, facilitated glucose transporter member 1 (Homo sapiens) (UniProt P11166). Nature of the assay: ST_JUDE_LEISH: Cytotoxicity at 2uM final concentration against transgenic Leishmania Mexicana promastigotes LmGLUT1 that are glucose transport deficient and complemented with the human glucose transporter GLUT1. Activity is measured by DNA content using SYBR green in vitro.

In assay [2] the target is Hexose transporter 1 (Plasmodium falciparum) (UniProt O97467). Nature of the assay: ST_JUDE_LEISH: Cytotoxicity at 2uM final concentration against transgenic Leishmania Mexicana promastigotes LmPfHT that are glucose transport deficient and complemented with the Plasmodium falciparum hexose transporter. Activity is measured by DNA content using SYBR green in vitro.
Assay [3] deals with Glucose transporter (Leishmania mexicana) (UniProt O61059). In words: ST_JUDE_LEISH: Cytotoxicity at 2uM final concentration against transgenic Leishmania Mexicana promastigotes LmGT2 that are glucose transport deficient and complemented with the L. Mexicana glucose transporter 2. Activity is measured by DNA content using SYBR green in vitro.

Structures are written as SMILES.

Sequence of Solute carrier family 2, facilitated glucose transporter member 1 (Homo sapiens) (P11166 whole entry): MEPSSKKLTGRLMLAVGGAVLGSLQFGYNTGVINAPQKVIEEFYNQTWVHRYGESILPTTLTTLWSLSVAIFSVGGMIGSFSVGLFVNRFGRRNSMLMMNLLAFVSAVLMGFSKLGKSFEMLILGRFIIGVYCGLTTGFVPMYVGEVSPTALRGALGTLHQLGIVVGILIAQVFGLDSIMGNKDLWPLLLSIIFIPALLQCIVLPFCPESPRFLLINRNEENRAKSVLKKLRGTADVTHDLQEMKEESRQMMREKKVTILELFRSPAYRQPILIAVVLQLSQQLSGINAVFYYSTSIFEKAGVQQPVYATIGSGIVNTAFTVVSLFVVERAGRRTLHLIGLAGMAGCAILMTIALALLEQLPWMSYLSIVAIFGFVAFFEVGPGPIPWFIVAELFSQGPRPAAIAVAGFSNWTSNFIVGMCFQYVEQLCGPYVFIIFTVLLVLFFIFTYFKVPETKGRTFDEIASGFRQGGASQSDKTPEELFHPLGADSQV

For the compound `N#Cc1ccc(N(CCOc2ccc3c(c2)CCC(=O)N3)Cc2ccccc2C(F)(F)F)cc1C(F)(F)F`, the results for the inhibition in assay [1], in assay [2] and in assay [3] were 7.14%, 4.94% and 5.81%, respectively.

Consider `Cc1cc(-c2cccc(CNCc3ccccc3)c2)ccc1S(=O)(=O)NCCN1CCCC1`, for which the inhibition – broadly, the change of the read-out against control, counted positive when it falls – came to 6.02% in assay [1], 8.53% in assay [2] and 5.69% in assay [3].

On to `Cc1cc(NCCC(=O)Nc2ccccc2)nc(NCc2ccccc2C)n1`, for which the inhibition in assay [1] came to 11%; in assay [2], 10.5%; in assay [3] it was 7.37%.

As for `Cc1ccc(F)cc1S(=O)(=O)N1CCCCC(c2ccc(C(F)(F)F)cc2)=N1`, the figures for the inhibition in assay [1], in assay [2] and in assay [3] were 7.48%, 5.61% and 8.34%, respectively.

As for `O=C(Cc1c[nH]cn1)Nc1ccc(-c2cccc(-c3nc4cc(F)ccc4[nH]3)c2)cc1`, the inhibition in assay [1] was 1.49%; in assay [2], 4.07%; in assay [3], 2.01%.

Regarding `Cc1c(-c2ccccc2)ccc2[nH]cc(CC#N)c12`, the results for the inhibition in assay [1], in assay [2] and in assay [3] were 1.56%, 3.54% and 0.3%, respectively.

Turning to `Cc1ccc(C(NC(=O)C2CCCCC2)c2ccc3cccnc3c2O)cc1` (stereo not drawn), the inhibition stood at 0.75% in assay [1], 1.7% in assay [2] and 0.54% in assay [3].

`O=[N+]([O-])c1ccc2c(c1)c1ccccc1n2Cc1ccccc1O`: the inhibition was 0.12% in assay [1], 1.04% in assay [2] and -2.69% in assay [3].

`CN(C)c1ccc(CN2CCC(NC(=O)c3ccc(-c4cccc(Cl)c4)s3)CC2)cc1`: the results for the inhibition in assay [1], in assay [2] and in assay [3] were 0.72%, -1% and 0.31%, respectively.

Take `COc1cc2nc(N3CCC(CNC(=O)c4cccc5cccnc45)CC3)nc(N)c2cc1OC`: the inhibition is 5.61% in assay [1], 4.14% in assay [2] and 3.91% in assay [3].

On to `O=C(/C=C/c1ccc(Cl)c(Cl)c1)NCCCCCN1CCCN(C(=O)Nc2ccc([N+](=O)[O-])cc2)CC1`, for which the inhibition in assay [1] came out at 1.18%; in assay [2], 1.11%; in assay [3], 4.07%.

For `CNCCNc1nccc(N2CCc3ncnc(Nc4ccc(OCc5cccc(F)c5)c(Cl)c4)c3C2)n1`, the inhibition was determined as 3.85% in assay [1], 5% in assay [2] and 2.3% in assay [3].

In the case of `O=C(Nc1cccc(C(F)(F)F)c1)Nc1ccc(Cl)c(C(F)(F)F)c1`, the inhibition in assay [1] was -1.34%; in assay [2] it was -2.17%; in assay [3], -0.99%.

On to `COc1cccc(Nc2nc(C)cc(NCc3ccc(-n4ccnc4)cc3)n2)c1`, for which the inhibition in assay [1] turned out to be 4.08%; in assay [2] it was 13.7%; in assay [3] it was 8.06%.

On to `CNc1nc(N/N=C/c2cc3c(cc2[N+](=O)[O-])OCO3)nc(Nc2cccc(C(F)(F)F)c2)n1`, for which the results for the inhibition in assay [1], in assay [2] and in assay [3] were 6.24%, 5.94% and 2.16%, respectively.

As to `O=C(Cc1cccc(Cl)c1)Nc1cccc(-c2c[nH]c3nc(Nc4ccccc4)ncc23)c1`, the inhibition in assay [1] is 3.42%; in assay [2], -0.54%; in assay [3], 0.7%.

Turning to `Cn1nc(-c2ccc(CNC3CCc4ccccc43)cc2)c2cnc(NCCCN3CCCC3)nc21` (stereo not drawn), the inhibition is 7.46% in assay [1], 13.8% in assay [2] and 8.91% in assay [3].

With `O=C(Nc1cccc(F)c1)NC1CCN(CCCCCNC(=O)C2CC2c2ccc(Cl)c(Cl)c2)CC1` (stereo not drawn), the inhibition in assay [1] is 0.44%; in assay [2], -0.11%; in assay [3] it was -1.31%.

In the case of `Cc1ccc(C(=O)Nc2cccc(CN3CCCN(Cc4ccc(O)cc4)CC3)c2)cc1`, the results for the inhibition in assay [1], in assay [2] and in assay [3] were 1.89%, 0.24% and -7.6%, respectively.

Regarding `COc1cc2nc(NCCc3ccccc3)nc(NCCCc3ccccc3)c2cc1OC`, the inhibition in assay [1] came out at 6.89%; in assay [2], 10.1%; in assay [3], 2.36%.

In the case of `CCN(CCCN1CCCCC1)c1cc(C)nc(Nc2ccc(Cl)c(C(F)(F)F)c2)n1`, the figures for the inhibition in assay [1], in assay [2] and in assay [3] were 0.03%, -0.3% and -1.78%, respectively.

Consider `O=C(NC1CCN(Cc2ccccc2)CC1)c1ccc2c(=O)n(Cc3ccc(Cl)cc3)c(=S)[nH]c2c1`, for which the inhibition in assay [1] is 0.69%; in assay [2] it was -0.17%; in assay [3], 1.31%.

In the case of `Oc1ccc2[nH]cc(C3CCN(CCCNCc4ccc(-c5ccccc5)cc4)CC3)c2c1`, the inhibition was 5.26% in assay [1], 8.52% in assay [2] and 2.61% in assay [3].

As for `O=[N+]([O-])c1cccc(/C=N/Nc2ccnc3cc(F)ccc23)c1`, the inhibition in assay [1] was 1.98%; in assay [2], 2.39%; in assay [3] it was 1.01%.

On to `CCOC(=O)N[C@@H]1CN[C@@H](C#Cc2cc3c(Nc4ccc(OCc5cccc(F)c5)c(Cl)c4)ncnc3s2)C1`, for which the inhibition was -1.82% in assay [1], 0.54% in assay [2] and 0.09% in assay [3].

Consider `CCN1CCN(Cc2c(O)ccc3c(=O)c(Oc4cc(C)cc(C)c4)c(C(F)(F)F)oc23)CC1`, for which the values for the inhibition in assay [1], in assay [2] and in assay [3] were 75.7%, 73.3% and 54.5%, respectively.

In the case of `Nc1ccc2[nH]cc(C3CCN(CC4CCC(NC(=O)/C=C/c5ccccc5Cl)CC4)CC3)c2n1` (stereo not drawn), the inhibition in assay [1] stood at 3.23%; in assay [2], 3.23%; in assay [3] it was 2.48%.

As for `Cc1ccc(O)cc1Nc1ccnc2cc(-c3ccc(CN4CCCCC4)o3)ccc12`, the inhibition in assay [1] is 14.4%; in assay [2], 12.2%; in assay [3], 13.8%.

On to `Cc1ccccc1C(=O)Nc1cccc(-c2nc3ncccn3c2C)c1`, for which the inhibition in assay [1] was determined as 3.33%; in assay [2], 3.11%; in assay [3], 1.25%.

For `COc1ccc(CCNc2nc(N)c3cc(OC)c(OC)cc3n2)cc1`, the inhibition in assay [1] stood at 2.3%; in assay [2], 3.91%; in assay [3] it was 1.41%.

Turning to `CC(C)C[C@H](Nc1ccc(C#N)c2ccccc12)C(=O)NC(C)(C)C12CC3CC(CC(C3)C1)C2`, the inhibition in assay [1] was 4.34%; in assay [2], 5.78%; in assay [3] it was 2.11%.

`Cc1ccc2c(c1)NCC21CCN(C[C@@H](O)C2CCN(c3cc(C#N)ccn3)CC2)CC1C` (stereo partly drawn): the inhibition was -1.68% in assay [1], 0% in assay [2] and -3.72% in assay [3].

With `CCc1c[nH]c2c(N3CCCS3(=O)=O)cc(C(=O)N[C@@H](Cc3ccccc3)[C@H](O)CNC3CCCCC3)cc12`, the inhibition in assay [1] is -0.09%; in assay [2] it was 2.13%; in assay [3] it was 3.39%.

In the case of `COc1ccc(NC(=O)Nc2ccc(-c3ccc(-c4nc5ccccc5[nH]4)cc3)cc2)cc1`, the figures for the inhibition in assay [1], in assay [2] and in assay [3] were 3.84%, 5.18% and 2.97%, respectively.

For the compound `c1cc(-c2ccc(CNCc3ccsc3)cc2)cc(-c2nc3ccccc3[nH]2)c1`, the results for the inhibition in assay [1], in assay [2] and in assay [3] were 1.08%, 3.56% and -2.01%, respectively.

For the compound `Cc1cc(C(=O)Nc2ccc3c(c2)CCN3C2CCN(Cc3cc(F)cc(F)c3F)C2)no1` (stereo not drawn), the inhibition was -0.31% in assay [1], 1.36% in assay [2] and 5.53% in assay [3].
